Reference: ChEMBL document CHEMBL2218924, “A broad activity screen in support of a chemogenomic map for kinase signalling research and drug discovery” (Biochem J, 2013)

Legend:
[1] = biological target: T1, Serine/threonine-protein kinase 17A (Homo sapiens) (UniProt Q9UEE5); conditions: at 10 µM
T1 sequence (whole entry): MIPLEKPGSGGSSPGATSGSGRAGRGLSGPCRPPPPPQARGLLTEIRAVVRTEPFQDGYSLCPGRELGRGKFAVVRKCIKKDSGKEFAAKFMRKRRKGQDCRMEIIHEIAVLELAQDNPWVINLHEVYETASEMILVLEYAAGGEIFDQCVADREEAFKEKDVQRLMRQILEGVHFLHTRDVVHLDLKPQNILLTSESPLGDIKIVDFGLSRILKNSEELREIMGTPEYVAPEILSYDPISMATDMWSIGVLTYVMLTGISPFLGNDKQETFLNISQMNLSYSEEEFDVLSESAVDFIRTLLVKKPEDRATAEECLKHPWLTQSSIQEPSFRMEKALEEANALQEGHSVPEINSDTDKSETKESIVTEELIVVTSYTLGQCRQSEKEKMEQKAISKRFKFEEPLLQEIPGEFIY

[2] = biological target: T2, Dual specificity tyrosine-phosphorylation-regulated kinase 2 (Homo sapiens) (UniProt Q92630); conditions: at 1 µM
T2 sequence (whole entry): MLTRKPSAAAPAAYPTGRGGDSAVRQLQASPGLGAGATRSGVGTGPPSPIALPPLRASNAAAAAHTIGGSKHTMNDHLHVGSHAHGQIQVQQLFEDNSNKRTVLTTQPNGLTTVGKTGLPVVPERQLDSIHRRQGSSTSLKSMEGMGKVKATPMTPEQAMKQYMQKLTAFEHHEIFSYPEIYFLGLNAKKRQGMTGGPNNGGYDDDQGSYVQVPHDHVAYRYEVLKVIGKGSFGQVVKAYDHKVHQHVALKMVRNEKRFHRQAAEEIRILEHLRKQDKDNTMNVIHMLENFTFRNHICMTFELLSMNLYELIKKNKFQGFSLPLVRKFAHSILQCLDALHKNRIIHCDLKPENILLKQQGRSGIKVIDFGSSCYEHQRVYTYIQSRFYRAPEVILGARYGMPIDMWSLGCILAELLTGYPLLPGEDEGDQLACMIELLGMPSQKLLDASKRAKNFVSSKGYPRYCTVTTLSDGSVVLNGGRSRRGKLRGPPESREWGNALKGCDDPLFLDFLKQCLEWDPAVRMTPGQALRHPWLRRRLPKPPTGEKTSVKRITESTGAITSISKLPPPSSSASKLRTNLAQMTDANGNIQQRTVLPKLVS

[3] = biological target: T2, Dual specificity tyrosine-phosphorylation-regulated kinase 2 (Homo sapiens); conditions: at 10 µM
[4] = biological target: T3, Ephrin type-A receptor 1 (Homo sapiens) (UniProt P21709); conditions: at 1 µM
T3 sequence (whole entry): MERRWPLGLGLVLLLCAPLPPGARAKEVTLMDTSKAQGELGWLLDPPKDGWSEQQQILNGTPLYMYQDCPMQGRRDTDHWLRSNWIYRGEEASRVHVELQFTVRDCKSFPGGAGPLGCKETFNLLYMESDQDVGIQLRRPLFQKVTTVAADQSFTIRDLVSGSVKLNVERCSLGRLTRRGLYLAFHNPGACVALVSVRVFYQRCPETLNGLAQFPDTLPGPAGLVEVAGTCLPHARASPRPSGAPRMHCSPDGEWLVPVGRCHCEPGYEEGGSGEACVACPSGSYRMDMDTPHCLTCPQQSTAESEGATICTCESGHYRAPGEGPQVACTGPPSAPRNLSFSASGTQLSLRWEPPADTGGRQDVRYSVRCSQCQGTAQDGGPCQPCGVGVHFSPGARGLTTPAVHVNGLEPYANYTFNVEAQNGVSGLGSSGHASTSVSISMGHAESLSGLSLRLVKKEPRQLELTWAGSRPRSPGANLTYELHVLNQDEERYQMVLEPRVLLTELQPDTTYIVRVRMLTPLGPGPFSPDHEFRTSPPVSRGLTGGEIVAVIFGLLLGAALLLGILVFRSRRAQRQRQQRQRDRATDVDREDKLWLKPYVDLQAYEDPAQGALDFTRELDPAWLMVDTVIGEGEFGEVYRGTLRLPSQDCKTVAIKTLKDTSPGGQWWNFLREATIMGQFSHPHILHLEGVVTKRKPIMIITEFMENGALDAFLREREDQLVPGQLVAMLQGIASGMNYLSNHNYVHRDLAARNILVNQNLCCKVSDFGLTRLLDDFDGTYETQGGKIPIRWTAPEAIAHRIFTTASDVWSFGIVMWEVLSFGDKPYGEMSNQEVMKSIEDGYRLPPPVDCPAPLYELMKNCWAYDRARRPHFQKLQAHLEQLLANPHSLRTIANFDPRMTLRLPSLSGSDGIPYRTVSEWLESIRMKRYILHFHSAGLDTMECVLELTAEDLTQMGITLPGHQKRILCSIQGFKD

[5] = biological target: T3, Ephrin type-A receptor 1 (Homo sapiens); conditions: at 10 µM
[6] = biological target: Ephrin type-A receptor 2 (Homo sapiens) (UniProt P29317); conditions: at 1 µM
Chain of Ephrin type-A receptor 2 (Homo sapiens) (P29317 whole entry): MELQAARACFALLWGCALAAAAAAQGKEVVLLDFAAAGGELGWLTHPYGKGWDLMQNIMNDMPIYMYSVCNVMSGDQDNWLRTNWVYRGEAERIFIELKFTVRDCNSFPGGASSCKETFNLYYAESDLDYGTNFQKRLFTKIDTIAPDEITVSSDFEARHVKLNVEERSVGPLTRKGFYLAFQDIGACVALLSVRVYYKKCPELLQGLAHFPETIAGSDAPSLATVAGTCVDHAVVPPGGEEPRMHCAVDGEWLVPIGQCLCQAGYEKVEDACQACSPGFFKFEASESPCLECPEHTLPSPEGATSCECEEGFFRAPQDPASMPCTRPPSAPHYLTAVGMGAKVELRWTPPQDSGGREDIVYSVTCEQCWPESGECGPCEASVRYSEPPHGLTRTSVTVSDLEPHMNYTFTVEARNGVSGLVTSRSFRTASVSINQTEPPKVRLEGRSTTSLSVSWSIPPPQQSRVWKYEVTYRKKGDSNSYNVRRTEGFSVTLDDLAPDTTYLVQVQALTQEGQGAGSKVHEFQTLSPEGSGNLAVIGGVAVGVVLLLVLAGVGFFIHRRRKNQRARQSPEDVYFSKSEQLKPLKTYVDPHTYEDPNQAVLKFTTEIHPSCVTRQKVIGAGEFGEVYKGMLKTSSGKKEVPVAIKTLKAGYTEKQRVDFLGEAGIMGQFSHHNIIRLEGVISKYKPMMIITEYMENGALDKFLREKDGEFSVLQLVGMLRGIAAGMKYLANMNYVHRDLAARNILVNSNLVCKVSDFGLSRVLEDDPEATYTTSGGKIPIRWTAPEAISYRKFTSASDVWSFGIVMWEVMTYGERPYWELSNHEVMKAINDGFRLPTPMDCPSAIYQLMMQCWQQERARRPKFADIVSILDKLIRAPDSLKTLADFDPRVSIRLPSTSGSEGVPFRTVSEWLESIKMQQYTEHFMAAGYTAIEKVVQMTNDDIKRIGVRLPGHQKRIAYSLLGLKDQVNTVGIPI

[7] = biological target: Ephrin type-A receptor 2 (Homo sapiens) (UniProt P29317); conditions: at 10 µM
[8] = biological target: T4, Ephrin type-A receptor 3 (Homo sapiens) (UniProt P29320); conditions: at 1 µM
T4 sequence (whole entry): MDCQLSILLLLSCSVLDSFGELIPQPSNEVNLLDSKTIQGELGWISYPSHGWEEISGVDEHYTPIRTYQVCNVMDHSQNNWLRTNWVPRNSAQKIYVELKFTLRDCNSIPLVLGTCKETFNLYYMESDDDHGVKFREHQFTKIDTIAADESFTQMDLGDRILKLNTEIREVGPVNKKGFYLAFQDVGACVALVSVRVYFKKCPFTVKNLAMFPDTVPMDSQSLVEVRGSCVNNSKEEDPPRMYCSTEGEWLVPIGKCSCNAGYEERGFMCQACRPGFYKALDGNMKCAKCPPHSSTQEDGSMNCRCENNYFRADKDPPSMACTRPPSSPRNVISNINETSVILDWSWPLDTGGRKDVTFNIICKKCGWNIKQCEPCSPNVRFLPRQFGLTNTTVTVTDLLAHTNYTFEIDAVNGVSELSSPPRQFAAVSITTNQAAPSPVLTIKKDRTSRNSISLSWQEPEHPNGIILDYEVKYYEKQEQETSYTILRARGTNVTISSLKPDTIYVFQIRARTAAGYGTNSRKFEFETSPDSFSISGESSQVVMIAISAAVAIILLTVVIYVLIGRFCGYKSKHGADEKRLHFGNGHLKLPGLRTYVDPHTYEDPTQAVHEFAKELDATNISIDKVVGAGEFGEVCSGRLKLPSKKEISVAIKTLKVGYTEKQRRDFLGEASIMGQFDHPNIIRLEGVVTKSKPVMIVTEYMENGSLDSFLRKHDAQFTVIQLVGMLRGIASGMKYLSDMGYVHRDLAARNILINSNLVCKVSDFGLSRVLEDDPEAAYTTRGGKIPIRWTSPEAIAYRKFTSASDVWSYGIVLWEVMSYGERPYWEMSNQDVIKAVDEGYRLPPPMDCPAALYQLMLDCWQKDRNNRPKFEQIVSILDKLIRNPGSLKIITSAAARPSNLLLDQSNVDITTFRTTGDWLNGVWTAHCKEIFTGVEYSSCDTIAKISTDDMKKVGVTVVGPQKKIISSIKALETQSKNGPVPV

SMILES	residual activity [1] [%]	residual activity [2] [%]	residual activity [3] [%]	residual activity [4] [%]	residual activity [5] [%]	residual activity [6] [%]	residual activity [7] [%]	residual activity [8] [%]
Nc1ccc2ncnc(NCCc3ccc(Oc4ccccc4)cc3)c2c1	48	103	92	107	87	98	91	95
Oc1ccc(-c2nc(-c3ccc(F)cc3)c(-c3ccncc3)[nH]2)cc1	–	99	76	87	16	93	57	105
Cn1nc2c3c(cccc31)C(=O)c1ccccc1-2	20	91	75	88	68	92	97	88
O=C(O)c1ccc2c3c1cccc3c(=O)n1c3ccccc3nc21	13	54	11	103	89	88	102	103
CC(=O)c1ccc(N2CCOCC2)cc1O	–	108	92	94	110	102	–	107
N#C/C(=C(\N)Sc1ccc(N)cc1)c1ccccc1C(F)(F)F	118	105	95	94	82	98	111	96
Cc1cccc(-c2[nH]c(C(C)(C)C)nc2-c2ccc3c(c2)OCO3)n1	–	94	104	90	106	–	–	–
c1ccc(-c2n[nH]cc2-c2ccnc3ccccc23)nc1	–	89	104	90	90	102	95	99
CC[n+]1c(/C=C/N(C)c2ccccc2)n(-c2ccccc2)c2ccc(-c3nc4ccccc4s3)cc21	68	99	103	100	100	109	90	116
Nc1nc(Nc2ccc(S(N)(=O)=O)cc2)nn1C(=S)Nc1c(F)cccc1F	4	49	-1	1	3	13	-2	65
